The values that follow come from PubChem BioAssay AID1224904 (Broad Institute, 2016).

The nature of the experiment: inhibitors of DUX4-driven ZSCAN4 reporter expression, primary screen, 293T cells, Gaussia and Italica luciferase (AID 1224904).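 As to activity change, negative = inhibition: 0% = median of neutral control wells and -100% = median of positive control wells.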 Particulars: 293T-iDUX4 ZSCAN4-Gaussia luciferase reporter, 24 h, stronger effect = lower value, concentration not given here; for Gaussia minus Italica difference: measured here: selective DUX4 reporter inhibition.
Setting [1] is: measured here: Italica tet-on control reporter.

SMILES strings stand for the structures. The whole screen tested about 37,000 compounds, of which about 290 (0.78%) were called active. Inconclusive results (about 10%) are left out.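 The calls were made as follows: active = mean inhibition of at least 10% in the main channel, exceeding the control channel by a set limit; inconclusive = inhibition of 10% or more but channel gap under a set limit; inactive = mean inhibition below 10%.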 For the sample, actives were picked, then their nearest neighbours and some compounds at random.

As to `CN1C(=O)c2cc(NC(=O)Nc3ccccc3F)ccc2OC[C@H]2O[C@@H](CC(=O)Nc3cccc(Cl)c3)CC[C@@H]21`, the activity change, negative = inhibition is 2.01% (inactive) and the Gaussia minus Italica difference is 0.199%. The activity change, negative = inhibition under setting [1] is 1.81%.

For `CC(C)OC(=O)N(C)C[C@@H]1OCc2ccccc2-c2c(n(C)c3ccccc23)C(=O)N([C@H](C)CO)C[C@H]1C`, the activity change, negative = inhibition was -4.14% (inactive) and the Gaussia minus Italica difference was -3.24%. Further, the activity change, negative = inhibition under setting [1] was -0.897%.

Regarding `CCCNC(=O)C[C@H]1CC[C@H]2[C@@H](COc3ccc(NC(=O)Nc4c(C)noc4C)cc3C(=O)N2C)O1`, the activity change, negative = inhibition is 1.35% (inactive) and the Gaussia minus Italica difference is -0.269%. Moreover, under setting [1], the activity change, negative = inhibition is 1.62%.

With `CCC(=O)N1CCC2(CC1)CN(Cc1cccc(Cl)c1)[C@@H](CO)c1c2c2ccc(OC)cc2n1C`, the activity change, negative = inhibition is -5.44% (inactive) and the Gaussia minus Italica difference came out at -2.02%. The activity change, negative = inhibition under setting [1] is -3.43%.

Take `CCCN1C[C@@H](C)[C@@H](OC)CN(C)C(=O)c2cc(NC(=O)Nc3cccc(F)c3)ccc2OC[C@@H]1C`: the activity change, negative = inhibition is -9.36% (inactive) and the Gaussia minus Italica difference amounted to -3.7%. For the same molecule, the activity change, negative = inhibition under setting [1] amounted to -5.66%.

Turning to `COc1ccccc1C#Cc1cnc2c(c1)C(=O)N([C@@H](C)CO)C[C@@H](C)[C@H](CN(C)C(=O)CN(C)C)O2`, the activity change, negative = inhibition is -1.64% (inactive) and the Gaussia minus Italica difference is 2.47%. Moreover, the activity change, negative = inhibition under setting [1] stood at -4.12%.

`COc1ccc(S(=O)(=O)Nc2ccc3c(c2)C(=O)N([C@@H](C)CO)C[C@@H](C)[C@H](CN(C)C(=O)CCC(F)(F)F)OCCCC[C@H](C)O3)cc1`: the activity change, negative = inhibition is -0.224% (inactive) and the Gaussia minus Italica difference was -2.09%. For the same molecule, the activity change, negative = inhibition under setting [1] is 1.87%.

Turning to `CCNC[C@@H]1[C@@H](c2ccccc2)[C@@H](CO)N1C(=O)Cc1ccccn1`, the activity change, negative = inhibition is -0.0686% (inactive) and the Gaussia minus Italica difference came out at -0.642%. Under setting [1], the activity change, negative = inhibition is 0.573%.

As for `CO[C@@H]1CN(C)C(=O)c2cc(NS(=O)(=O)c3cn(C)cn3)ccc2OC[C@@H](C)N(CCC(F)(F)F)C[C@H]1C`, the activity change, negative = inhibition was 2.8% (inactive) and the Gaussia minus Italica difference was 0.0206%. Also, the activity change, negative = inhibition under setting [1] is 2.78%.

Consider `C[C@H]1CN([C@@H](C)CO)S(=O)(=O)c2ccc(-c3ccncc3)cc2O[C@H]1CN(C)S(C)(=O)=O`, for which the activity change, negative = inhibition was -0.678% (inactive) and the Gaussia minus Italica difference amounted to -5.48%. Further, the activity change, negative = inhibition under setting [1] is 4.8%.

Take `Cn1cnc(CCNC(=O)C[C@H]2CC[C@H]3[C@@H](COC[C@H](O)CN3C(=O)C3CCCC3)O2)c1`: the activity change, negative = inhibition is 4.42% (inactive) and the Gaussia minus Italica difference was 6.41%. For the same molecule, the activity change, negative = inhibition under setting [1] is -1.98%.

As to `C[C@@H]1CCCCO[C@H](CN(C)Cc2ccc(C(=O)Nc3ccccc3N)cc2)[C@H](C)CN([C@H](C)CO)C(=O)c2cc(N(C)C)ccc2O1`, the activity change, negative = inhibition was 1.16% (inactive) and the Gaussia minus Italica difference amounted to 0.898%. For the same molecule, under setting [1], the activity change, negative = inhibition is 0.261%.

Consider `C[C@@H](O)C#Cc1ccc([C@@H]2[C@H]3CN(C(=O)c4ccc5c(c4)OCO5)CCCCN3[C@H]2CO)cc1`, for which the activity change, negative = inhibition was 1.93% (inactive) and the Gaussia minus Italica difference is -8.36%. The activity change, negative = inhibition under setting [1] was 10.3%.

Consider `O=C(CC(F)(F)F)N1C[C@H]2[C@@H](c3ccccc31)[C@H](CO)N2C(=O)Cc1cccnc1`, for which the activity change, negative = inhibition was 2.67% (inactive) and the Gaussia minus Italica difference worked out at 2.22%. Also, the activity change, negative = inhibition under setting [1] is 0.448%.

Turning to `C/C=C/c1ccc([C@H]2[C@@H](CO)N(S(C)(=O)=O)[C@@H]2CN(C)C(=O)CC)cc1`, the activity change, negative = inhibition is -5.98% (inactive) and the Gaussia minus Italica difference is -2.63%. The activity change, negative = inhibition under setting [1] was -3.34%.

For the molecule `O=C(Cc1ccccc1)N1C[C@@H]2[C@H](c3ccccc31)[C@@H](CO)N2C(=O)C1CCOCC1`, the activity change, negative = inhibition was 1% (inactive) and the Gaussia minus Italica difference was -1.15%. Moreover, under setting [1], the activity change, negative = inhibition turned out to be 2.15%.

On to `COCC(=O)Nc1ccc2c(c1)OC[C@@H](C)N(C(=O)CC1CC1)C[C@@H](C)[C@@H](OC)CN(C)C2=O`, for which the activity change, negative = inhibition was -1.74% (inactive) and the Gaussia minus Italica difference is -1.65%. The activity change, negative = inhibition under setting [1] came to -0.0881%.

In the case of `CNC(=O)C[C@H]1CC[C@@H]2[C@H](COc3ccc(NC(=O)Nc4ccc(F)c(F)c4)cc3C(=O)N2C)O1`, the activity change, negative = inhibition is -0.979% (inactive) and the Gaussia minus Italica difference was 2.86%. For the same molecule, the activity change, negative = inhibition under setting [1] is -3.84%.

As for `O=C(Cc1ccccc1)N1C[C@H]2[C@@H](c3ccccc31)[C@H](CO)N2C(=O)C1CCOCC1`, the activity change, negative = inhibition is -0.397% (inactive) and the Gaussia minus Italica difference was 3.16%. In addition, under setting [1], the activity change, negative = inhibition was -3.56%.

Turning to `CN1C(=O)c2cc(NS(=O)(=O)c3ccc(Cl)cc3)ccc2OC[C@H]2O[C@@H](CC(=O)O)CC[C@H]21`, the activity change, negative = inhibition is 2.17% (inactive) and the Gaussia minus Italica difference is 2.63%. Besides, the activity change, negative = inhibition under setting [1] was -0.461%.

As for `CN1c2ccc(-c3ccccc3F)cc2[C@@H]2[C@@H](CCN2C(=O)CN2CCOCC2)[C@H]1CO`, the activity change, negative = inhibition was 0.948% (inactive) and the Gaussia minus Italica difference was -8.96%. Further, the activity change, negative = inhibition under setting [1] came out at 9.9%.

With `OC[C@H]1[C@@H](c2ccc(C#CC3(O)CCCC3)cc2)[C@H]2CN(Cc3cncnc3)CCCCN21`, the activity change, negative = inhibition is 13.2% (inactive) and the Gaussia minus Italica difference is 0.35%. Further, the activity change, negative = inhibition under setting [1] came out at 12.8%.

Take `C[C@H](CO)N1C[C@H](C)[C@H](CN(C)C(=O)CCN(C)C)OCc2ccccc2-c2c(n(C)c3ccccc23)C1=O`: the activity change, negative = inhibition was 0.0892% (inactive) and the Gaussia minus Italica difference was -6.23%. Moreover, under setting [1], the activity change, negative = inhibition turned out to be 6.32%.

On to `CCC(=O)Nc1ccc2c(c1)C(=O)N(C)C[C@H](OC)[C@@H](C)CN(Cc1nccs1)[C@H](C)CO2`, for which the activity change, negative = inhibition was -5.35% (inactive) and the Gaussia minus Italica difference was -10%. For the same molecule, the activity change, negative = inhibition under setting [1] amounted to 4.67%.

As for `CN1C(=O)c2cc(NC(=O)c3ccc(Cl)cc3)ccc2OC[C@@H]2O[C@@H](CC(=O)O)CC[C@H]21`, the activity change, negative = inhibition is 3.27% (inactive) and the Gaussia minus Italica difference is 0.834%. Besides, under setting [1], the activity change, negative = inhibition amounted to 2.43%.

Consider `CCN(C[C@@H]1[C@@H](c2ccccc2)[C@H](CO)N1C(C)=O)C(=O)NC(C)C`, for which the activity change, negative = inhibition was -4.96% (inactive) and the Gaussia minus Italica difference was -3.89%. The activity change, negative = inhibition under setting [1] was -1.07%.

As for `COc1ccccc1NC(=O)N1[C@@H]2CNC[C@H]1C2c1ccc(-c2ccccc2C)cc1` (some centres not stated), the activity change, negative = inhibition was 17.2% (inactive) and the Gaussia minus Italica difference is 13.7%. Further, the activity change, negative = inhibition under setting [1] is 3.5%.

For the molecule `COc1ccc2c3c([nH]c2c1)[C@@H](CO)N(C(=O)NC(C)C)CC31CN(C(=O)C2CCCC2)C1`, the activity change, negative = inhibition is 6.7% (inactive) and the Gaussia minus Italica difference was 6.4%. Under setting [1], the activity change, negative = inhibition was 0.3%.
